Measurements as given in ChEMBL document CHEMBL3988442, “University of Dundee, Small-Polar-MMV Screening Library” (2021).

Organism: Homo sapiens
Test: To identify inhibition of the IFN signalling (Jak-Stat) pathway via expression of an eGFP reporter gene under the control of an IFN-stimulated response element (ISRE) containing MxA promoter.
Format: functional
Design: scale not given: direction of the effect not stated beside the values
Conditions: 30 µM

| SMILES | Percent Effect |
| --- | --- |
| COc1cc(CNC2CCc3nc(C(C)C)nn3C2)cc2c1OCO2 (centres undefined) | -4.24% |
| CCOCC1CN(Cc2ccoc2)Cc2nn(CC3CC3)cc21 (centres undefined) | 5.53% |
| O=C(c1cc(COc2ccc3c(c2)OCO3)[nH]n1)N1CCCC1 | 14.2% |
| CCCS(=O)(=O)N1CCC(NC(=O)c2cc(C)c(CC)s2)CC1 | 13.4% |
| CCOC(=O)C1CCN(C(=O)Cn2ccc3cc(Br)ccc32)CC1 | 4.34% |
| CCOc1cc(C)ccc1NC(=O)N(C)Cc1cnn(C)c1 | 11.9% |
| COc1ccc(C(=O)N2CCC(Nc3ccc(C)nn3)CC2)c(F)c1 | 25.4% |
| CC(C)CCc1noc(CN2CCCN(C(=O)c3ccco3)CC2)n1 | 7.02% |
| Cc1noc2nc(C3CCN(Cc4ccncc4)CC3)cc(C(F)F)c12 | 39.2% |
| COCC1CN(Cc2ccc(C)o2)Cc2cn(C)nc21 (centres undefined) | -4.89% |
| Cc1cnn(CCNCc2ccccc2Oc2cccnc2)c1 | 6.29% |
| CN(CCCC#N)C1CCCN(Cc2noc(C3CC3)n2)C1 (centres undefined) | -4.02% |
| Cc1cc(C)nc(CCNC(=O)[C@H]2CNC[C@@H](C(=O)N3CCCC3)C2)n1 | 29.4% |
| CCOc1cc(C)nc(N2CCN(C(=O)CC)CC2)n1 | 17.8% |
| Cn1ccc(C(=O)N2CCCC(Cc3cccc4ncccc34)C2)n1 (centres undefined) | 49.9% |
| CCn1ccnc1CN1CCN(CCOc2ccccc2OC)CC1 | 7.16% |
| O=S(=O)(N(Cc1ccccn1)C1CC1)N1CCCC1c1ccco1 (centres undefined) | 5.33% |
| Cn1ncc2c(=O)[nH]c(CN3CCCC3Cc3ccccc3)nc21 (centres undefined) | 9.4% |
| CC1CN(CC(=O)Nc2cccnc2)CCN1c1nccs1 (centres undefined) | 27.8% |
